Bioassay records from PubChem.
Compounds with a hit are over-represented: about 6.8% of the library has one in this group of screens.
Pf Dd2 inh – P. falciparum Dd2 growth inhibitors, primary screen, SYBR Green fluorescence, single dose replicates; activity change, % at 10 µM; 72 h; stronger effect = lower value; 94,000 compounds, 2.3% hits; AID 1159554, 2015; in the data active = activity change below about -80%; inconclusive = no clear call, values can overlap the other calls
T cruzi growth-1 – T. cruzi intracellular proliferation inhibitors, primary screen, cell-based, beta-gal Tulahuen parasites, NIH3T3 host, luminescence; 77,000 compounds, 5.9% hits; T. cruzi beta-gal in NIH3T3, GalScreen luminescence, 90 h; inhibition, % at 8.34 µM;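 active = mean inhibition above about 93%, with at least 55% of replicates each passing it, limit read from the data, passing the limit was not always enough; inconclusive = only one of those two conditions holds; inactive = neither condition holds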
C diff growth – C. difficile growth inhibitors, primary screen, HTS | Clostridium difficile clinical isolate growth, OD600, 24 h; stronger effect = lower value | growth activity, negative = inhibition, % at 16 µg/mL (by protocol) | 86,000 compounds, 0.25% hits | AID 1259249, 2017;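 active = mean growth activity at or below -80% and every replicate also at or below -80%; inconclusive = mean at or below -80% but some replicate above -80%; inactive = mean growth activity above -80%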;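 also: 0% = DMSO wells and -100% = levofloxacin 16 µg/mL wells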
T cruzi growth-2 – T. cruzi intracellular proliferation inhibitors, confirmation, cell-based, NIH3T3 host, beta-gal parasite, luminescence, cherry-pick. shares compounds with T cruzi growth-1. T. cruzi beta-gal in NIH3T3, GalScreen luminescence, 90 h. AID 651739, 2012. 5,600 compounds, 72% hits. inhibition, % at 8.35 µM;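 active = mean replicate inhibition above about 95% and at least 55% of replicates individually reaching it, limit read from the data; inconclusive = only one of the two criteria is met; inactive = neither criterion is met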
T cruzi growth-3 – inhibitors of intracellular T. cruzi replication, confirmation, NIH3T3 host cells, beta-gal parasites, cherry-pick, set 2; shares compounds with T cruzi growth-1; T. cruzi beta-gal in NIH3T3, GalScreen luminescence, 90 h; inhibition, % at 2.09 µM; 5,600 compounds, 21% hits;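 active = mean inhibition above about 95%, with at least 55% of replicates also reaching it, limit read from the data; inconclusive = meets just one of the two conditions; inactive = meets neither condition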;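 also: plate controls were neutral control median for no effect and positive control median for full effect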
NIH3T3 tox – cytotoxicity in mouse NIH/3T3 fibroblasts, confirmation, cytotoxicity control for T. cruzi proliferation inhibitor project, cell-based, cherry-pick, single point | cytotoxicity (signal decrease), % at 8.35 µM | NIH/3T3 viability, CellTiter-Glo ATP luminescence, 90 h | shares compounds with T cruzi growth-1 | 5,600 compounds, 14% hits;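 active = mean signal decrease across replicates above about 35% based on untreated-well scatter, with enough replicates individually passing, limit read from the data; inconclusive = no rule stated though some were filed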;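 also: 0% = median of neutral control wells and 100% = median of positive control wells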
3T3 cytotox 2 – NIH/3T3 fibroblast cytotoxicity, confirmation, cytotoxicity control, cell-based, cherry-pick, single point, set 2 | shares compounds with T cruzi growth-1 | NIH/3T3 viability, CellTiter-Glo ATP luminescence, 90 h | inhibition, % at 24.9 µM | 5,600 compounds, 56% hits | AID 651744, 2012;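 active = mean loss of cell viability signal at or above a set limit, and enough replicates individually reaching it; inconclusive = meets only the mean limit or only the replicate share; inactive = meets neither condition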;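 also: 0% = median of neutral control wells and 100% = median of positive control wells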
An asterisk follows results filed as active; ? = inconclusive; nt = no result shown; + = active, no number; ! = not active in a repeat.

SMILES | Pf Dd2 inh | T cruzi growth-1 | C diff growth | T cruzi growth-2 | T cruzi growth-3 | NIH3T3 tox | 3T3 cytotox 2
Cc1ccc(S(=O)(=O)Nc2ccc3c(c2)C(=O)N([C@H](C)CO)C[C@H](C)[C@H](CN(C)C(=O)NC2CCCCC2)OCCCC[C@H](C)O3)cc1 | -42 | 118* | -1 | 105* | 27 | -31 | 7
COc1ccc(S(=O)(=O)N(C)C[C@H]2OCCCC[C@@H](C)Oc3ccc(NC(=O)Nc4ccccc4)cc3C(=O)N([C@H](C)CO)C[C@@H]2C)cc1 | -9 | -53 | 1 | nt | nt | nt | nt
O=C(C[C@H]1CC[C@H]2[C@@H](COC[C@H](O)CN2Cc2ccc(Oc3ccccc3)cc2)O1)N1CCOCC1 | -25 | 3 | nt | nt | nt | nt | nt
C[C@@H]1CN([C@H](C)CO)C(=O)c2ccccc2-c2ccccc2CO[C@@H]1CN(C)C | 1 | -27 | 4 | nt | nt | nt | nt
Cc1ccc(S(=O)(=O)N(C)C[C@H]2OCCCC[C@@H](C)Oc3ccc(NC(=O)NC(C)C)cc3C(=O)N([C@@H](C)CO)C[C@H]2C)cc1 | -56 | 12 | -12 | nt | nt | nt | nt
CO[C@H]1CN(C)C(=O)c2cc(NS(=O)(=O)c3ccccc3C)ccc2OC[C@@H](C)NC[C@H]1C | 3 | -2 | -14 | nt | nt | nt | nt
C[C@H](CO)N1C[C@H](C)[C@H](CN(C)S(=O)(=O)c2cccc(F)c2)Oc2ncc(C#Cc3ccc(C(F)(F)F)cc3)cc2C1=O | -79 | ? | 6 | 101* | 109* | 25 | 36*
CC(C)C#Cc1cnc2c(c1)C(=O)N([C@@H](C)CO)C[C@@H](C)[C@@H](CN(C)Cc1cncnc1)O2 | 18 | -50 | -1 | nt | nt | nt | nt
CC=Cc1ccc2n(c1=O)C[C@@H]1[C@@H](CO)[C@H](C(=O)N3CCc4ccccc4C3)[C@H]2N1CCC (mixture of isomers) | -2 | 103* | -1 | 30 | -13 | 0 | 10
C[C@@H](NC(=O)[C@H]1[C@H](CO)[C@H]2Cn3c(cccc3=O)[C@H]2N1CC1CCCC1)c1ccccc1 | nt | 78 | 7 | nt | nt | nt | nt
O=C(Nc1ccc2c(c1)OCO2)N1[C@@H]2CNC[C@H]1C2c1ccc(/C=C/c2ccccc2)cc1 (stereo partly specified) | -70 | nt | 34 | nt | nt | nt | nt
COc1ccc(C#Cc2ccc3c(c2)[C@H]2[C@H](CCN2C(=O)CN2CCOCC2)[C@H](CO)N3C)cc1 | -56 | 99* | -7 | 111* | 59 | 8 | 27*
COc1cccc(-c2ccc([C@H]3[C@@H](CO)N4C(=O)CN(C(=O)C5CCOCC5)C[C@H]34)cc2)c1 | -58 | nt | 2 | nt | nt | nt | nt
OC[C@@H]1[C@H](c2ccc(C#CC3(O)CCCC3)cc2)[C@@H]2CN(Cc3cccnc3)CCCCN12 | -4 | 101* | 0 | 107* | 91 | 19 | 23
C[C@@H]1CN([C@@H](C)CO)S(=O)(=O)c2ccc(C3=CCCCC3)cc2O[C@H]1CN(C)S(=O)(=O)c1ccc(F)cc1 | -78 | 121* | 7 | 104* | 92 | 29 | 31*
CN(C)C(=O)c1cccc(-c2ccc([C@H]3[C@@H](CO)N4CCCCN(C(=O)C5CCC5)C[C@H]34)cc2)c1 | 1 | ? | -11 | 107* | 90 | 13 | 15
C[C@H]1CN([C@@H](C)CO)C(=O)c2cccc(NC(=O)c3ccncc3)c2O[C@@H]1CN(C)Cc1ccc2c(c1)OCO2 | -4 | 100* | 8 | 91 | 87 | -17 | 1
CO[C@@H]1CN(C)C(=O)c2cc(NS(=O)(=O)c3ccccc3)ccc2OC[C@H](C)NC[C@@H]1C | 10 | nt | nt | nt | nt | nt | nt
C[C@H]1CCCCO[C@H](CN(C)Cc2ccc3c(c2)OCO3)[C@@H](C)CN([C@@H](C)CO)C(=O)c2cc(NC(=O)Nc3cccc4ccccc34)ccc2O1 | -76 | 64 | 22 | nt | nt | nt | nt
C[C@@H]1CN([C@@H](C)CO)C(=O)c2cc(C#Cc3ccccc3)cnc2O[C@@H]1CN(C)S(=O)(=O)c1ccccc1F | -53 | 52 | 4 | nt | nt | nt | nt
O=C(NC[C@H]1N[C@H](CO)[C@@H]1c1ccc(C2=CCCCC2)cc1)c1ccc(F)cc1 | -10 | 96* | 40 | 100* | 51 | -1 | 106*
O=S(=O)(Cc1ccccc1)N1CCCCN2[C@H](C1)[C@H](c1ccc(-c3ccncc3)cc1)[C@@H]2CO | -22 | -26 | 5 | nt | nt | nt | nt
CO[C@@H]1CN(C)C(=O)c2cc(NS(C)(=O)=O)ccc2OC[C@H](C)N(C(=O)CC2CC2)C[C@@H]1C | 10 | -18 | -1 | nt | nt | nt | nt
COC(=O)C[C@H]1CC[C@@H]2[C@H](COc3ccc(NC(=O)Nc4ccc(Cl)cc4)cc3C(=O)N2C)O1 | -1 | 53 | 6 | nt | nt | nt | nt
COc1ccc(-c2ccc([C@@H]3[C@@H](CO)N(C(=O)NC(C)C)[C@H]3C#N)cc2)cc1 | -19 | 88 | -11 | nt | nt | nt | nt
SMILES | Pf Dd2 inh | T cruzi growth-1 | C diff growth | T cruzi growth-2 | T cruzi growth-3 | NIH3T3 tox | 3T3 cytotox 2
C[C@@H]1CCCCO[C@H](CN(C)C(=O)c2ccccc2)[C@@H](C)CN([C@@H](C)CO)C(=O)c2cc(NC(=O)Nc3ccc(C(F)(F)F)cc3)ccc2O1 | -92* | ? | 2 | 107* | 110* | -5 | -9
Cc1noc(C)c1NC(=O)N(C)C[C@H]1Oc2ccc(NS(=O)(=O)c3ccccc3)cc2CC(=O)N([C@@H](C)CO)C[C@H]1C | 8 | 19 | -4 | nt | nt | nt | nt
CC(=O)N1[C@@H]2Cn3c(ccc(/C=C/c4ccccc4)c3=O)[C@H]1[C@@H](C(=O)N(C)C)[C@@H]2CO | nt | + | 17 | 68 | -8 | 0 | -3
C[C@H]1CN([C@@H](C)CO)S(=O)(=O)c2ccc(-c3ccncc3)cc2O[C@H]1CN(C)C(=O)c1cccc(F)c1 | -44 | 105* | 11 | 102*! | 76 | 5 | 19
O=C(NC[C@@H]1CC[C@@H]2[C@@H](CN2Cc2ccccc2F)O1)C1CCCCC1 | 16 | nt | -2 | nt | nt | nt | nt
C[C@H](CO)N1C[C@H](C)[C@@H](CN(C)S(C)(=O)=O)Oc2cc(-c3ccc(F)cc3)ccc2S1(=O)=O | 3 | nt | nt | nt | nt | nt | nt
C[C@H](CO)N1C[C@H](C)[C@H](CN(C)S(=O)(=O)c2cccc(F)c2)Oc2ncc(C#Cc3ccccc3)cc2C1=O | -72 | 39 | nt | nt | nt | nt | nt
O=C(O)C[C@H]1CC[C@H](NC(=O)CCN2CCCCC2)[C@H](CO)O1 | 15 | nt | -5 | nt | nt | nt | nt
